From PubChem BioAssay (Tox21)
Results filed as inconclusive are left out. The source made the active and inactive calls. Calls follow the shape of the dose curve; as a rule, active = well fitted cell-killing curve with a large enough effect in the repeat runs; inconclusive = weak or mixed curves, or effect the other way; inactive = flat fitted curve, though single readings scatter.

test: qHTS assay to identify small molecule antagonists of the androgen receptor (AR) signaling pathway using the MDA cell line in the presence of 0.5 nM R1881 - cell viability counter screen (AID 1259242); settings: MDA-kb2 viability, CellTiter-Fluor protease fluorescence, 16 h; series mostly up to 92.4 µM; viability change, negative = cytotoxic: at the top concentration; also: nearly all actives have a fitted effect of over 45% in size
Text: U.S. Tox21 Program National Center for Advancing Translational Sciences [NCATS] NIH Chemical Genomics Center [NCGC] U.S. Environmental Protection Agency [EPA] National Institutes of Environmental Health Sciences [NIEHS] National Toxicology Program [NTP] U.S. Food and Drug Administration [FDA] Tox21 Assay Overview: Androgen receptor (AR) is an important member of the nuclear receptor family. Its signaling plays a critical role in AR-dependent prostate cancer and other androgen related diseases. Considerable attention has been given in the past decades to develop methods to study and screen for the environmental chemicals that have the potential to interfere with metabolic homeostasis, reproduction, developmental and behavioral functions. Therefore AR binding assay for screening androgen antagonists can be used to identify potential endocrine disruptors. MDA-kb2 cells (from ATCC, deposited by Wilson et al.) were used to screen for AR inhibitors against Tox21 compound libraries. These cells are human breast carcinoma cells that were stably transfected with a luciferase reporter gene under control of the MMTV promoter that contains response elements for both androgen receptor (AR) and glucocorticoid receptor (GR). The current screening for identification of AR inhibitors against Tox21 libraries used lower concentration of (0.5 nM) R1881 as a stimulator. The cytotoxicity of the Tox21 compound libraries against MDA-kb2 cell line was tested by measuring live-cell protease activity using CellTiter-Fluor assay in the same wells.
Tox21 Assay Protocol Summary: MDA-kb2 cells (cells cultured without CO2) were dispensed at 3,000 cells/well in 4 uL of culture medium into white wall/solid-bottom 1536-well plates (Corning Life Sciences, Corning, NY) using a Multidrop Combi (ThermoFisher Scientific, Waltham, MA) dispenser. After the assay plates were incubated at a 37C and 0% CO2 for 5 hr, 23 nL of compounds dissolved in DMSO, positive controls or DMSO only was transferred to the assay plate by a Pintool station (Kalypsys, San Diego, CA). The transfer of compounds was followed by the addition of 1 uL of 0.5 nM (final concentration) agonist (R1881)/culture medium using a Flying Reagent Dispenser (FRD, Aurora Discovery, San Diego, CA). The plates were incubated at 37C and 0% CO2 for 16 hr. For cytotoxicity assay, 1 uL of CellTiter-Fluor reagent (Promega Corporation, Madison, WI) was added to each well using the FRD and after 30 min incubation at 37C and 0% CO2, The fluorescence intensity was measured using ViewLux plate reader (PerkinElmer, Shelton, CT).
% is scaled to controls: 0 for no effect and ±100 for the full control effect.

Structure (SMILES)	viability change, negative = cytotoxic
CC(C)=CCOC(=O)c1ccccc1	1.97% (inactive)
CC(C(=O)O)c1ccc2c(c1)CC(=O)c1ccccc1S2 (stereo not given)	-1.88% [at 42.5 µM] (inactive)
O=C(NCCN1CCOCC1)c1ccc(Cl)cc1	0.107% [at 42.5 µM] (inactive)
Cc1cccc2nccnc12	0.434% (inactive)
CCNC(=O)C1CC(C)CCC1C(C)C (stereo not given)	0.927% (inactive)
O=C(Nc1ccc(Cl)c(Cl)c1)C1CC1	-3.1% [at 42.5 µM] (inactive)
COCCOCCOCCOCCOCCO	2.38% (inactive)
CCCCCCN	0.859% (inactive)
Cc1cc(Cl)c(C)cc1Cl	0% (inactive)
CCOCCOC(=O)/C=C/c1ccc(OC)cc1	-0.312% [at 42.5 µM] (inactive)
C=CC(OCC)OCC	-1.37% (inactive)
O=C1CCCC(=O)O1	0.956% (inactive)
COc1cc2c(cc1OC)C(=O)CC2	0.483% [at 42.5 µM] (inactive)
Cc1ccsc1/C=C/C1=NCCCN1C	0.636% [at 42.5 µM] (inactive)
OCCCCC(O)CO (stereo not given)	0.0785% (inactive)
CC(C)OC(=O)CCCCC(=O)OC(C)C	5.01% (inactive)
Cc1cccc(OCC(O)CNC(C)(C)C)c1C (stereo not given)	-1.13% [at 42.5 µM] (inactive)
NS(=O)(=O)c1cc2c(cc1Cl)CN(C1CCCCC1)C2=O	1.99% [at 42.5 µM] (inactive)
CCOC(=O)/C=C/c1ccccc1	0.4% (inactive)
CCCCCCCCCC(C)=O	3.43% (inactive)

Structure (SMILES)	viability change, negative = cytotoxic
CC1COc2ccccc2N1 (stereo not given)	1.73% (inactive)
COCCOCCOCCOCCO	-2.3% (inactive)
CC(C)NCC(O)COc1cccc2[nH]ccc12 (stereo not given)	-0.58% [at 42.5 µM] (inactive)
C=CCCCCCCCCCCCC	1.75% (inactive)
CC(C)(C)c1n[nH]c(=S)n(N)c1=O	-0.783% (inactive)
CC(C)(C)c1cc(CCC(=O)NN)cc(C(C)(C)C)c1O	7.49% (inactive)
CCN1CCc2nc(N)oc2CC1	-0.866% [at 42.5 µM] (inactive)
CCN(CC)CC(=O)Nc1c(C)cccc1C	2.5% [at 42.5 µM] (inactive)
Nc1nnc(-c2cccc(Cl)c2Cl)c(N)n1	2.01% [at 42.5 µM] (inactive)
C=C(C)C(=O)OCCNC(C)(C)C	-3.35% (inactive)
Cc1ccccc1C(=O)Nc1ccc(C(=O)N2CCCC(N(C)C)c3ccccc32)cc1 (stereo not given)	2.61% [at 42.5 µM] (inactive)
CCc1ccc(C=O)cc1	-3.68% (inactive)
CCCCCCOc1ccccc1C(N)=O	0.558% [at 42.5 µM] (inactive)
CCC(CC)CO	0.76% (inactive)
O=C(c1ccc(O)cc1)c1ccc(O)c(O)c1O	-24.2% (inactive)
CC(C)c1ccc2cc(C(C)C)ccc2c1	-0.733% (inactive)
Oc1cn2c(n1)Nc1ccc(Cl)c(Cl)c1C2	1.91% [at 19 µM] (inactive)
Cc1cccc(C)c1OCC(C)N (stereo not given)	5.03% [at 42.5 µM] (inactive)
CC1(C)S[C@@H]2[C@H](N=CN3CCCCCC3)C(=O)N2[C@H]1C(=O)O	0.619% [at 42.5 µM] (inactive)
Cc1cc(NC(=O)C2=C(O)c3ccccc3S(=O)(=O)N2C)no1	-1.86% [at 42.5 µM] (inactive)
